This experiment has as its system VDR:RXRa (NR concentration 270 nM, RXRa partner concentration 90 nM). Description: PBM binding z-score (relative to random genomic background probes); higher = stronger binding; sequences stand for … in GC…GCGATTGACAGCGTAGAATGAAGG
On the procedure:
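Protein-binding microarray (Agilent 4x180K custom design, double-stranded 60-nt probes: 5' GC cap, 34-nt variable region, 24-nt constant primer region; full probe sequence given). Purified or IVT nuclear receptor:RXRα heterodimers (3:1 NR:RXRα, mostly 270:90 nM) or homodimers were incubated for 1 h in PBS with 2% milk and no ligand, then detected with Alexa488 antibodies. Fluorescence from o1-orientation probes (~5 replicates averaged) was converted to z-scores against 500 random hg19 background probes. Variable regions are seed direct-repeat (DR0–DR5) sites, all their single-nucleotide variants and half-site ablations.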
Sequence AGTCAAAGTTCACGACGAGGTAACGTAAAGCACG registered a PBM binding z-score of 5.05. To CCTCGGAGGACAACCGGAGGTCAGAGCTGCCAGA belongs 1.9; to CGAACTAGGTCAACAGGACAGTGAAGAGGTTGGA, 1.53. To CCTAGTTGGTCAAGGTAACACACGCTATAGGTAC belongs 0.707. The value for CCTACTGGGCCAAGGTCATAGATCAGTCAAAGCA was 2.87. CCTAGTTGGTCAGGAAGTCACACACCGGATATGA yielded a PBM binding z-score of 0.604. To ATATGTAGGTTAGTGTCATTCAGAAAGTAGGGAA belongs 1.04; to CCTACTGGGCCAAAGGTCATAGATTCCAATGCTC, 4.17. CTATGTAGGTTAAGGGGGACATTCAGTTTGAAAG: the PBM binding z-score was 4.95. The value for GCTTACGGGTCAAAAGTTATAGCATGAATAGAAT was 2.93; that for TCGAGTAGGTTACGGGTGCATTCAGGGATGAAGA was 3.53. In the case of CGAACTAGGTCACCAGGACAGTAAAGAGGTTGGA, the PBM binding z-score was found to be 2.05. In turn, CCAAGTAGGTTACGAGGGGGCATTCAGTGCGAAT returned a PBM binding z-score of 5.54.

CGAACGAGGTCAGAACAGGACAGTGAAGGATGAT registered a PBM binding z-score of 3.67. CCGAGTAGGCTACGAGGGGGCATTCAGTGCGAAT returned a PBM binding z-score of 3.16.

For the sequence CGTCCAAGGTCAGAGAGGTCAGTGACTGCCGAGT, the PBM binding z-score turned out to be 7.27. To ATCGAAAGGTCGAGTTGAGTATAGAGAAAGGGAA belongs 3.04. The value for TCTGCTTGGTCAACGATGGTCAGCTAATCTGCTA was -0.63. In turn, CAAACTAGGTCACGAAAGGTCAAAGTGGAATGAC gave a PBM binding z-score of 6.71. To ATATGTAGGTTCCATCCGGGTCATTCAGGCTATG belongs 3.22. The value for CGTCAAAGTTCACCTAAGGTAACGTAAAGCACGC was 4.82.

For the sequence CAGAGTAGGTTACGAGGGGGCATTCAGTGCGAAT, the PBM binding z-score was 5.33. The value for ATATGTAGGTTAGCGGGGGTCATTCAGACTAGGC was 6.4; that for CCGAGTATGTTACGAGGGGGCATTCAGTGCGAAT was 4.06. To TTTCCAAGGTGAAAGGTCGTTGATGCACGCCTTG belongs 3.38; to AATACAGGATCACTAGGCCAGAGTAGGTACGAAT, -0.235. With CGTCAAAGCTCAACTAAGGTAACGTAAAGCACGC, the PBM binding z-score came to 0.0405. The value for ATATGTAGGTTAGGGTCTTTCAGAAAGTAGGGAA was 0.666.

CTATGTAGGCTAAGGGGGTCATTCAGTTTGAAAG registered a PBM binding z-score of 6.41. To GGTACGAGGGCAAAGTTGATAGCATCTGTCGACG belongs 1.14; to TCCAGTAGGTTACGGGGGCATTCAGGGATGAAGA, 4.04. Consider GCTCGGAGGACAAGGTCACAGCTTTGTCCGTAGA, for which the PBM binding z-score was 3.47. The value for CGAACTAGGTCAAAGGACAGTGAAAGGCGACGTA was 1.32; that for CGAACTAGGTCACCAGGACAGTGCAGAGGTTGGA was 2.28. To TTGAGTAGGTTACGGGGGCATTCAGGGATGAAGA belongs 4.34; to CGTCAAAGTTCAAGGTTACGTAACAGAAAGCAGC, 4.31.

With CCGAGTAGGTTACGAGGGGGCATACAGTGCGAAT, the PBM binding z-score worked out at 4.67. CCTACTGGGCCGAGGTCATTGATCAGTCAAAGCA registered a PBM binding z-score of 4.12. To ATATGTAGGTTATCGGGTCATTCATTTTGCGCAT belongs 3.52; to GTACCAAGGTGAATAGGTCGTTGATGAGTAGGCG, 0.95.

The values above are taken from the supplement of paper PMC6555819.
